Compound activity: PubChem, The Scripps Research Institute Molecular Screening Center
GSTO1 inh – inhibitors of recombinant GSTO1, primary screen, counter-screen for RBBP9 inhibitor project, biochemical, fluorescence polarization | activity-based probe fluorescence polarization | inhibition, % at 5.96 µM | 300,000 tested, 1.1% active | AID 1974, 2009;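 active = inhibition above the campaign mean inhibition plus 3 SD, cut at about 35% in these data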;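 also: 0% = GSTO1-1 with DMSO and 100% = wells lacking GSTO1-1 enzyme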
LYPLA1 counter – LYPLA1 inhibitors, primary screen, counter-screen for PME1 inhibitor project, biochemical, fluorescence polarization, FP-Rh probe ABPP. Acyl-protein thioesterase 1 (Homo sapiens), O75608. recombinant LYPLA1. inhibition, % at 5.9 µM. 320,000 tested, 0.16% active;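 active = inhibition above the mean of all tested compounds plus 3 SD, set per campaign, cut at about 14% in these data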;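 also: inhibitors block serine hydrolase probe labeling of LYPLA1 so polarization falls; 0% = enzyme with DMSO and 100% = wells lacking LYPLA1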
PME-1 primary – PME-1 inhibitors via competitive probe labeling, primary screen, biochemical, fluorescence polarization, FP-Rh probe, HTS; Protein phosphatase methylesterase 1 (Homo sapiens), Q9Y570; recombinant PME-1; inhibition, % at 5.9 µM; 320,000 tested, 0.53% active; AID 2130, 2009;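 active = inhibition above the campaign mean of all compounds plus 3 SD, cut at about 26% in these data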;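 also: competitive labeling of PME-1 active site by serine hydrolase directed probe; 0% = PME-1 with DMSO and 100% = wells lacking PME-1 enzyme; inhibitors block probe labeling so polarization falls and inhibition rises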
PAD4 inh – human PAD4 inhibitors, primary screen, biochemical, fluorescence polarization, 1536-well format. recombinant PAD4, RCA probe fluorescence polarization. inhibition, % at 6.36 µM. 330,000 tested, 0.41% active;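 active = percent inhibition above a cutoff equal to the mean of all tested compounds plus 3 SD, cut at about 15% in these data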;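 also: 0% = PAD4 with RCA probe and DMSO and 100% = probe without PAD4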
Target sequence (Q9UM07 whole entry, looked up): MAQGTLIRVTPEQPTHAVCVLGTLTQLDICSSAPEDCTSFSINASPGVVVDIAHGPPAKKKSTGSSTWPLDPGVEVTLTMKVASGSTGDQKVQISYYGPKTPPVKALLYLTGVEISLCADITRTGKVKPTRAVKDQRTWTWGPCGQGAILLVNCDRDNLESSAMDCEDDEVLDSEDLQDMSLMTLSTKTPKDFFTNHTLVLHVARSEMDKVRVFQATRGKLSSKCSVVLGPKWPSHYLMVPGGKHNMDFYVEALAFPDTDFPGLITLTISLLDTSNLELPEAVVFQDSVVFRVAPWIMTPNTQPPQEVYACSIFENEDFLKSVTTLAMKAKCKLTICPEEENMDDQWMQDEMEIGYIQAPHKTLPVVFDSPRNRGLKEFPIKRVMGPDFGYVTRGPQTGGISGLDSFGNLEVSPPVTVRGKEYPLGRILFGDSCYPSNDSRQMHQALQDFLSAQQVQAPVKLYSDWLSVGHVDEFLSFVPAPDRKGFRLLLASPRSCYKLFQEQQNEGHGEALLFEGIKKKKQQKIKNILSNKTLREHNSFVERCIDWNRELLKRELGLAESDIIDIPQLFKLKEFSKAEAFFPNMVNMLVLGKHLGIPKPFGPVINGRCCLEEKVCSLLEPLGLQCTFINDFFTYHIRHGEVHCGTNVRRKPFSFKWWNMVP
Fam108B inh – mouse Fam108B serine hydrolase inhibitors, primary screen, counter-screen for RBBP9 inhibitor project, biochemical, fluorescence polarization; recombinant Fam108B, FP-Rh probe fluorescence polarization; inhibition, % at 9.51 µM; 300,000 tested, 0.33% active;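 active = inhibition above the screen mean inhibition plus 3 SD, computed separately per campaign, cut at about 18% in these data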;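 also: inhibitors lower polarization as less probe binds the enzyme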
LYPLA2 inh – LYPLA2 inhibitors, primary screen, counter-screen for PME1 inhibitor project, biochemical, fluorescence polarization, FP-Rh probe ABPP; 320,000 tested, 0.38% active; recombinant LYPLA2; AID 2177, 2009; Acyl-protein thioesterase 2 (Homo sapiens), O95372; inhibition, % at 5.9 µM;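 active = inhibition above the screen-wide mean plus 3 SD, limit set per campaign, cut at about 26% in these data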;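 also: 0% = LYPLA2 with DMSO and 100% = wells lacking LYPLA2 enzyme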
Fam108b confirm – mouse Fam108b serine hydrolase inhibitors, confirmation, counter-screen for RBBP9 inhibitor project, biochemical, fluorescence polarization, triplicate. 930 tested, 44% active. AID 1978, 2009. inhibition, % at 9.51 µM. shares compounds with Fam108B inh. recombinant Fam108b, FP-Rh probe fluorescence polarization;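 active = inhibition above a limit from the primary screen, the mean over all compounds plus 3 SD, cut at about 19% in these data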;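 also: 0% = median of active Fam108b wells and 100% = catalytically dead S170A mutant; inhibitors free the probe so polarization falls as inhibition rises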
Fam108b inh – inhibition of mouse Fam108b by HTS hits, late-stage follow-up, biochemical, gel-based ABPP, soluble recombinant form; shares compounds with Fam108B inh; fluorophosphonate probe; inhibition, % at 20 µM; 260 tested, 44% active; in the data active = inhibition above about 40%
GSTO1 inh conf – GSTO1 inhibitor hit confirmation, counter-screen for RBBP9 inhibitor project, biochemical, fluorescence polarization, triplicate; 2,400 tested, 54% active; inhibition, % at 5.96 µM; shares compounds with GSTO1 inh; recombinant GSTO1, probe fluorescence polarization;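 active = inhibition above the primary screen's cutoff, its mean inhibition plus 3 SD, cut at about 35% in these data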;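 also: loss of polarization as inhibitors block binding of rhodamine sulfonate ester activity probe; 0% = GSTO1 with DMSO and 100% = wells lacking GSTO1 enzyme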
LYPLA1 confirm – LYPLA1 inhibitors, retest, confirmation, counter-screen for PME1 inhibitor project, biochemical, fluorescence polarization, FP-Rh probe ABPP. shares compounds with LYPLA1 counter. recombinant LYPLA1. AID 2233, 2010. inhibition, % at 5.9 µM. 480 tested, 69% active;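 active = mean inhibition across replicates above the hit cutoff set in the primary screen, cut at about 15% in these data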;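 also: loss of FP-Rh probe labeling of LYPLA1 seen as lower polarization; 0% = LYPLA1 with DMSO and 100% = wells lacking LYPLA1 enzyme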
LYPLA2 confirm – LYPLA2 inhibitors, retest, confirmation, counter-screen for PME1 inhibitor project, biochemical, fluorescence polarization, FP-Rh probe ABPP. 1,100 tested, 72% active. shares compounds with LYPLA2 inh. AID 2232, 2010. recombinant LYPLA2. inhibition, % at 5.9 µM;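 active = mean inhibition across replicates above the hit cutoff set in the primary screen, cut at about 26% in these data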;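 also: blocked labeling of the enzyme by serine hydrolase FP-Rh probe lowers polarization; 0% = enzyme with DMSO and 100% = wells lacking LYPLA2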
PAD4 confirm – human PAD4 inhibitors, confirmation, biochemical, fluorescence polarization. shares compounds with PAD4 inh. recombinant PAD4, RCA probe fluorescence polarization. inhibition, % at 6.36 µM. 1,200 tested, 28% active;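 active = mean inhibition across replicates above the hit cutoff set by the earlier primary screen, cut at about 15% in these data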;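 also: inhibitors block active-site labeling by the probe so polarization falls; 0% = PAD4 with probe and DMSO and 100% = probe without PAD4 enzyme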
Starred values were filed as active, the others as inactive; . = no result given. Shown are actives, neighbours in structure and some others; about 1.8% of the full set was active somewhere.

SMILES | GSTO1 inh | LYPLA1 counter | PME-1 primary | PAD4 inh | Fam108B inh | LYPLA2 inh | Fam108b confirm | Fam108b inh | GSTO1 inh conf | LYPLA1 confirm | LYPLA2 confirm | others
C=CCn1c(NC(=O)c2ccccc2Cl)c(C#N)c2nc3ccccc3nc21 | 79* | 39* | 21 | 59* | 49* | 50* | 2 | . | 62* | 0 | 86* | PAD4 confirm=-2
Cc1ccc(Cl)cc1NC1=C/C(=N\S(=O)(=O)c2cccs2)c2ccccc2C1=O | 74* | 0 | 24 | 52* | 24* | 4 | 20* | . | 94* | . | . | PAD4 confirm=54*
CCCNC(=O)c1ccc2c(=O)n3c(-c4ccc(C)cc4)csc3nc2c1 | 46* | 0 | 0 | 3 | 0 | -7 | . | . | 28 | . | .
CCCN(C1CCS(=O)(=O)C1)S(=O)(=O)c1ccc(F)cc1 (stereo not drawn) | -1 | 3 | 1 | -2 | 6 | -3 | . | . | . | . | .
CC(=O)NCCC(=O)Nc1sc2c(c1-c1nc3ccccc3[nH]1)CCCC2 | 6 | 2 | 4 | -1 | 1 | -5 | . | . | . | . | .
O=[N+]([O-])c1ccccc1-c1ccc(/C=N/n2cnnc2)o1 | 12 | 1 | 4 | -4 | -6 | 1 | . | . | . | . | .
COc1ccc(Br)cc1CNc1ccc(O)cc1 | 86* | 14 | 29* | 28* | 4 | 9 | . | . | 6 | . | . | PAD4 confirm=2
CCCCC1=CC2=CC(=O)C(C)(OC(=O)CC)C(=O)C2=CN1CCc1ccccn1 (stereo not drawn) | 10 | 0 | 0 | -8 | 6 | -1 | . | . | . | . | .
Cc1nn(-c2ccccc2)c(Cl)c1/C=N/Nc1ccc(S(=O)(=O)Nc2ccccc2C(=O)O)cc1[N+](=O)[O-] | 4 | 1 | 51* | -3 | 33* | 28* | 51* | . | . | . | 13
CC(NC(=O)CN1C(=O)NC2(CCCCCC2)C1=O)c1ccccc1Cl (stereo not drawn) | . | -4 | -3 | -4 | . | -4 | . | . | . | . | .
Nc1ccn(CC(=O)NCCc2ccccn2)c(=O)n1 | . | 2 | 8 | -7 | . | -3 | . | . | . | . | .
COc1ccccc1C(CNC(=O)c1ccc(-c2ccccc2Cl)o1)N1CCCC1 (stereo not drawn) | 5 | 7 | 4 | -7 | 0 | -2 | . | . | . | . | .
Cc1ccccc1NC1=C/C(=N\S(=O)(=O)c2cccs2)c2ccccc2C1=O | 92* | 5 | 30* | 70* | 41* | 19 | 60* | 60* | 88* | . | . | PAD4 confirm=53*
Cc1cc(C)cc(NC(=S)NCc2ccc3[nH]c4c(c3c2)CCCC4)c1 | 1 | -4 | 9 | -2 | 2 | -2 | . | . | . | . | .
CC(NC(=O)c1ccco1)c1ccc(-n2ccnc2)cc1 (stereo not drawn) | 1 | 2 | 5 | -2 | 1 | 2 | . | . | . | . | .
CC(=O)Nc1ccc(NC2=C/C(=N/S(=O)(=O)c3cccs3)c3ccccc3C2=O)cc1 | 87* | -2 | 22 | 65* | 41* | 8 | 40* | . | 86* | . | . | PAD4 confirm=45*
Cc1cc(N/N=C/c2c(O)ccc3ccccc23)nc(-c2ccccc2O)n1 | 0 | 4 | 57* | 3 | 70* | 46* | 103* | . | . | . | -15
O=C(O)CSc1cc(NS(=O)(=O)c2ccc(Br)cc2)c2ccccc2c1O | 90* | 8 | 30* | 31* | 22* | 38* | 3 | . | 81* | . | 20 | PAD4 confirm=-2
COc1ccc(CC(=O)NCc2ccc3c(c2)cc(C)n3C)cc1OC | 10 | -1 | 4 | -7 | 6 | -5 | . | . | . | . | .
COCCCNc1c2c3c(cccc3[nH]c1=O)C(=O)c1ccccc1-2 | 79* | 105* | 124* | 135* | 106* | 126* | 131* | 0 | 92* | 101* | 97* | PAD4 confirm=151*
CCOc1ccc(NC(=O)Nc2cccs2)cc1 | 9 | -7 | 11 | -2 | 3 | -1 | . | . | . | . | .
Cc1[nH]n(-c2ccccc2)c(=O)c1C(c1cccc([N+](=O)[O-])c1)c1c(C)[nH]n(-c2ccccc2)c1=O | 52* | 0 | 3 | 30* | 9 | 0 | . | . | 23 | . | . | PAD4 confirm=-9
CN(C)c1ccc(-c2nnc(-c3ccccc3F)o2)cc1 | 1 | 2 | 6 | 4 | 3 | 5 | . | . | . | . | .
CC(=O)Nc1ccc(Nc2c3c4c(cccc4n(C)c2=O)C(=O)c2ccccc2-3)cc1 | 9 | 21* | 33* | 19* | 15 | 29* | . | . | . | 12 | 12 | PAD4 confirm=23*
COc1ccc2ccccc2c1C(O)c1nccn1C (stereo not drawn) | 36* | 24* | 29* | 26* | 26* | 30* | 55* | 0 | . | 15* | 9 | PAD4 confirm=39*
O=C1c2ccccc2-c2onc3ccc(NCCCn4ccnc4)c1c23 | 105* | 105* | 109* | 106* | 122* | 112* | 150* | 80* | . | 109* | 117*
Cc1cc(O)ccc1N=Cc1c(C(F)(F)F)[nH][nH]c1=O | 94* | 71* | 89* | 98* | 31* | 86* | 0 | . | . | 5 | 6 | PAD4 confirm=2
CC1=NN(c2ccccc2)C(=O)C1N=Nc1ccc(C)cc1 (stereo not drawn) | 2 | 1 | -2 | 0 | -2 | 1 | . | . | . | . | .
